PubChem BioAssay (NCI)
This is part of a sample that, as a whole, favours compounds with a hit. Of some 83,000 tested, about 20% had one in any assay.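 96-well plates, one dose, 48 hours. Percent growth reported; active if below 10.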 Calls of active or inactive are those of the source.

What was measured:
Assay in all cases: NCI-60 one-dose screen, 48 h (100 = growth as untreated, 0 = no growth, -100 = all killed)
Details in all cases: 10 µM unless noted
[1] = tested on: HCT-15 colon
[2] = tested on: HT29 colon
[3] = tested on: SNB-75 CNS
[4] = tested on: SNB-19 CNS
[5] = tested on: U251 CNS
[6] = tested on: PC-3 prostate
[7] = tested on: SK-MEL-5 melanoma
[8] = tested on: UACC-62 melanoma
[9] = tested on: LOX IMVI melanoma
[10] = tested on: SK-MEL-28 melanoma
[11] = tested on: SK-MEL-2 melanoma
[12] = tested on: EKVX NSCLC
[13] = tested on: SN12C renal
[14] = tested on: UO-31 renal
[15] = tested on: TK-10 renal
[16] = tested on: ACHN renal
[17] = tested on: CAKI-1 renal
[18] = tested on: A498 renal
[19] = tested on: CCRF-CEM leukemia
[20] = tested on: MOLT-4 leukemia

Measured: growth

CCOC(=O)c1c(-c2ccc(Cl)cc2)c(C#N)c2c(C#N)c(N)nn2c1N
inactive: [1] 47.2% | [2] 49.7% | [3] 79.8% | [4] 74.7% | [5] 66.4% | [6] 59.3% | [7] 52.3% | [8] 46.4% | [9] 65.8% | [10] 62.6% | [11] 52.5% | [12] 60.1% | [13] 79.1% | [14] 66.4% | [15] 84.4% | [16] 72% | [17] 66% | [18] 29.3% | [19] 30.5% | [20] 25.6%

O=C1c2cc3c(cc2-c2c1c1ccc(Cl)cc1c(=O)n2C[C@H](O)CO)OCO3
active: [1] 4.59% | [2] 0.971% | [3] -9.59% | [5] 0.379% | [6] 6.95% | [7] -96.6% | [8] -62% | [9] -31.9% | [10] -6.11% | [11] -9.57% | [12] 4.75% | [14] -85.6% | [16] -72.2% | [17] -35.3% | [18] -79.1% | [19] 9.33% | [20] -17.2%
inactive: [4] 14.1% | [13] 10.1% | [15] 14.6%

Nc1ncnc2c1c(-c1ccc(Oc3ccccc3)cc1)nn2CC1SSCC1O (stereo not given)
inactive: [1] 65.3% | [2] 39.2% | [3] 43.5% | [4] 45.5% | [5] 39.7% | [6] 61.7% | [9] 19.2% | [11] 56.8% | [13] 49.1% | [16] 25.9% | [17] 42.5% | [18] 27.8%
active: [7] -42.9% | [8] -76.1% | [10] 2.15% | [12] 4.11% | [14] -3.62% | [15] 8.91% | [19] 9.92% | [20] -33.3%

COC(=O)/C(CCC=C(C)C)=C1\[C@@H](OC(C)=O)C[C@@]2(C)[C@H]1CC(=O)[C@H]1[C@@]3(C)CCC(N4CCCC4)[C@@H](C)[C@@H]3CC[C@@]12C (stereo not given in full)
inactive: [1] 73.4% | [2] 68.2% | [3] 99.2% | [4] 107% | [5] 101% | [6] 89.1% | [7] 99.2% | [8] 97.6% | [9] 101% | [10] 93.6% | [11] 105% | [12] 91.9% | [13] 89% | [14] 70.2% | [15] 102% | [16] 104% | [17] 106% | [18] 105% | [19] 78.2%
active: [20] 9.72%

COc1ccc(C2CC(c3ccc4c(c3)OCO4)=Nc3c(N)ncnc3N2)cc1 (stereo not given)
inactive: [1] 94.3% | [2] 106% | [3] 86.6% | [4] 88.8% | [5] 101% | [6] 98.6% | [7] 87.8% | [8] 90.3% | [9] 101% | [10] 112% | [11] 72.6% | [12] 119% | [13] 111% | [14] 89.4% | [15] 118% | [16] 101% | [17] 120% | [18] 94.4% | [20] 91.9%
active: [19] 3.41%

O=c1[nH]c(-c2ccc(Cl)cc2)cn1-c1ccc(-n2cc(-c3ccc(Cl)cc3)[nH]c2=O)cc1
inactive: [1] 98.8% | [2] 102% | [3] 98.1% | [4] 93.5% | [5] 104% | [6] 77.5% | [7] 101% | [8] 87.5% | [9] 103% | [10] 101% | [11] 95.9% | [12] 109% | [13] 92% | [14] 105% | [15] 103% | [16] 102% | [17] 65.1% | [18] 109% | [19] 107% | [20] 107%

COc1ccc(Cl)cc1Nc1nc(C(F)(F)F)ccc1C(=O)N/N=C/c1ccccc1Cl
active: [1] 0.947% | [2] 9.32% | [4] 9.47% | [5] -25.8% | [6] 5.53% | [7] 3.59% | [8] 8.19% | [9] -13.6% | [11] -7.25% | [12] -0.149% | [13] 0.596% | [14] 2.9% | [16] 3.39% | [19] 7.11% | [20] 3.07%
inactive: [3] 50% | [10] 32.5% | [15] 15.6% | [17] 11.5% | [18] 28.1%

N#Cc1nc2c(S(=O)(=O)c3ccccc3)c(N)n(Cc3cccnc3)c2nc1C#N
inactive: [1] 101% | [2] 104% | [3] 57.4% | [4] 75.9% | [5] 75.5% | [6] 67% | [7] 93.6% | [8] 85.6% | [9] 88.3% | [10] 89.3% | [11] 111% | [12] 76.7% | [13] 138% | [14] 58.4% | [15] 99.2% | [16] 96.2% | [17] 96.3% | [18] 104% | [19] 35.3% | [20] 50%

CS(=O)(=O)Nc1cc(-c2ccc3ncnc(Nc4ccc5c(cnn5Cc5cccnc5)c4)c3c2)cnc1Cl
active: [3] -12.1%
inactive: [1] 84.7% | [2] 65.2% | [4] 60.1% | [5] 55.4% | [6] 52.2% | [7] 50.9% | [8] 25.9% | [9] 39.2% | [10] 29.4% | [11] 14% | [12] 68.2% | [13] 46.2% | [14] 47.9% | [15] 49% | [16] 75.8% | [17] 40.2% | [18] 19.2% | [19] 32.9% | [20] 24.7%

Cc1c(Cl)cccc1C(=O)Nc1nc2c(s1)CN(C(=O)Nc1cccc(C(F)(F)F)c1)CC2
active: [2] 1.39% | [3] 6.15% | [6] 6.43% | [7] 2.35% | [18] -10.2%
inactive: [1] 11.8% | [4] 36.7% | [5] 22.2% | [8] 27.8% | [9] 18.9% | [10] 44.4% | [11] 37.4% | [12] 46% | [13] 26% | [14] 27.8% | [15] 50.9% | [16] 18.3% | [17] 15.9% | [19] 16.7% | [20] 15.9%

N#C/C(=C\c1ccc(Cl)cc1Cl)C(=O)Nc1ncc(Cc2ccc(Cl)c(Cl)c2)s1
inactive: [1] 37.7% | [2] 66.3% | [3] 97.9% | [4] 97.7% | [5] 90.9% | [6] 79.3% | [7] 97.8% | [8] 35.2% | [9] 34.4% | [10] 99.6% | [11] 88.8% | [12] 96.1% | [13] 92.2% | [14] 65.7% | [15] 80.7% | [16] 47.7% | [17] 52.3% | [18] 101% | [19] 87.7% | [20] 92.9%

C[Se]C(=O)CC1=C2C=C(F)C=CC2/C(=C\c2ccc(S(C)=O)cc2)C1C (stereo not given)
active: [3] -25.5% | [4] -22.7% | [5] -36.3% | [7] -87.7% | [9] -68.4% | [10] 4.39% | [12] -7.14% | [13] -51.6% | [15] -19.2% | [17] -20.9% | [18] -64.8% | [20] 6.51%
inactive: [1] 15% | [2] 13.8% | [6] 20.4% | [8] 30.9% | [11] 17.3% | [14] 18% | [16] 11% | [19] 10.6%

Cc1c2cnccc2c(C)c2c1c1cc(C3OCCCO3)ccc1n2C
active: [1] 1.16% | [2] 1.09% | [3] -23% | [4] -3.48% | [5] -1.98% | [6] 2.08% | [7] -95.8% | [8] -43.6% | [9] -23.6% | [10] -29.6% | [11] -67.5% | [12] 3.53% | [13] -10.2% | [14] -7.3% | [15] -14.5% | [16] -12.1% | [17] 8.13% | [18] -56.6% | [19] -6.77% | [20] -4.85%

CC/C=C1/C(=O)C=C[C@@H]1C/C=C\CCCC(=O)OC
inactive: [1] 21.2% | [2] 24.8% | [3] 91.5% | [4] 62.9% | [5] 47.8% | [6] 57% | [8] 16.6% | [10] 89.5% | [11] 90.7% | [12] 101% | [13] 18.8% | [14] 77.9% | [15] 107% | [16] 46.9% | [17] 60.6% | [18] 102%
active: [7] 9.82% | [9] -63.9% | [19] -6.12% | [20] 3.09%

Cc1ncc(C(=O)Nc2ccc(CN3CCN(C)CC3)c(C(F)(F)F)c2)cc1C#Cc1cnc(N)c2cnccc12
active: [1] 6.59% | [2] -43.1% | [3] -90.6% | [5] -20.7% | [7] -20.8% | [8] -65.2% | [9] -90.1% | [10] -0.469% | [11] -85.3% | [14] -30.1% | [15] -22.6% | [16] -21.6% | [17] -91.5% | [18] -90.5%
inactive: [4] 23.1% | [6] 41.7% | [12] 21.5% | [13] 11.7% | [19] 10.3% | [20] 13%
